Records with an inconclusive call do not appear. Calls of active or inactive are those of the source. How the source made its calls, unless noted: active means hit-call score of the fitted dose curve at least 0.9, where 1 is the maximum; inactive means score below 0.9.
What was measured:
[1] = CCTE_Mundy_HCI_Cortical_Synap_Neur_Matur_NeuriteLength: CCTE's Synaptogenesis and Neurite Maturation Assay in rat cortical cells for Neurite Length, Mundy Lab (AID 2284214)
How it was run: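 Rat primary cortical cultures, AraC added DIV 5, dosed DIV 7 through DIV 12 […]. Fixed, MAP2/synaptophysin immunostained with Hoechst; neurite length by high-content imaging, fitted in positive direction versus DMSO.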

[2] = CCTE_Mundy_HCI_Cortical_Synap_Neur_Matur_NeuriteSpotCountPerNeuron: CCTE's Synaptogenesis and Neurite Maturation Assay in rat cortical cells for Neurite Spot Count per Neuron Count, Mundy Lab (AID 2284215)
How it was run: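 Rat primary cortical cultures given AraC at DIV 5, dosed from DIV 7 to DIV 12 with media change. Fixed, stained for MAP2, synaptophysin and Hoechst; neurite-associated synaptophysin puncta per neuron quantified by high-content imaging versus DMSO.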

[3] = CCTE_Mundy_HCI_Cortical_Synap_Neur_Matur_NeuriteCount: CCTE's Synaptogenesis and Neurite Maturation Assay in rat cortical cells for Neurite Count, Mundy Lab (AID 2284222)
How it was run: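 Rat primary cortical cells; AraC added at DIV 5, chemicals dosed with media change at DIV 7 through DIV 12. MAP2/synaptophysin/Hoechst immunostaining, high-content imaging of neurite number; fitted relative to DMSO.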

[4] = CCTE_Mundy_HCI_Cortical_Synap_Neur_Matur_CellBodySpotCount: CCTE's Synaptogenesis and Neurite Maturation Assay in rat cortical cells for Cell Body Spot Count, Mundy Lab (AID 2284223)
How it was run: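 Primary rat cortical cultures, AraC added at DIV 5; dosed DIV 7 through DIV 12 […]. Fixed, stained for MAP2 and synaptophysin with Hoechst; cell body-associated synaptophysin puncta per neuron counted by high-content imaging, loss vs DMSO.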

[5] = CCTE_Mundy_HCI_hNP1_Pro_ResponderAvgInten: CCTE's Proliferation Assay in human neuroprogenitor cells, Mundy Lab (AID 2284224; active means hit-call score of the fitted dose curve at least 0.9, where 1 is the maximum;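 further: human neural progenitor cells hNP1 derived from WA09 embryonic stem cells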)
How it was run: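 Proliferation read as average intensity of BrdU-positive cells, imaged at 26.25 h post-dosing: chemical exposure started after 40–44 h culture, BrdU during final 4 h, paraformaldehyde fixation. Positive-direction fit relative to DMSO.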

[6] = UKN2_HCS_IMR90_cell_viability: Viability Assessment in the University of Konstanz (UKN) Leist Lab Neural Crest Cell Migration Assay in human induced IMR90 Pluripotent Stem Cells (UKN2) (AID 2284233);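 further: viability of neural crest cells differentiated from IMR90 iPSC measured by calcein-AM fluorescence imaging; cells exposed to compound for 24 h after a 24 h migration phase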
How it was run: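 Neural crest cells derived from IMR90 iPSC migrate into a stopper-free zone for 24 h in EGF/FGF medium, then are exposed to compound for 24 h. Viability assessed by calcein-AM and Hoechst staining with high-content imaging, fitted bidirectionally versus DMSO.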

[7] = CCTE_Mundy_HCI_Cortical_NOG_NeuronCount: CCTE's Neurite Outgrowth Assay in rat cortical cells for Neuron Count, Mundy Lab (AID 2284236; active means hit-call score of the fitted dose curve at least 0.9, where 1 is the maximum;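 further: neurons counted by imaging betaIII-tubulin and Hoechst stained cortical cells; cells exposed to compound for about 48 hours before fixation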)
How it was run: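 Read-out: neuron number by high-content imaging of betaIII-tubulin (Alexa Fluor-488) and Hoechst-labelled rat primary cortical cells.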

[8] = CCTE_Mundy_HCI_Cortical_NOG_BPCount: CCTE's Neurite Outgrowth Assay in rat cortical cells for Branch Point Count, Mundy Lab (AID 2284237);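 further: branch points counted about two days after chemical exposure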
How it was run: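 Measured 50.33 h after dosing, this morphology endpoint uses rat primary cortical cultures labelled for betaIII-tubulin. Branch points are quantified by high-content imaging, with DMSO as negative control and baseline.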

[9] = CCTE_Mundy_HCI_hNP1_Casp3_7: CCTE's Caspase-Glo 3/7 Assay in human neuroprogenitor cells for Apoptosis, Mundy Lab (AID 2284240)
How it was run: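 Luminescent caspase-3/7 readout, 26.5 h post-dose, in human neural progenitor cells from WA09 embryonic stem cells. Cells grew 40–44 h at 37 °C, 5% CO2 before chemical addition. Activity analysed as signal increase over DMSO baseline.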

[10] = CCTE_Mundy_HCI_hNP1_CellTiter: CCTE's Cell Titer-Glo 2 Assay in human neuroprogenitor cells for Viability, Mundy Lab (AID 2284241; active means hit-call score of the fitted dose curve at least 0.9, where 1 is the maximum;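 further: a hit is a drop in ATP luminescence versus DMSO meaning reduced viability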)
How it was run: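 Viability read as luminescent ATP content (CellTiter-Glo, 30 min room temperature) twenty-four hours after dosing, relative to DMSO. Cells: WA09-derived hNP1 neuroprogenitors on poly-L-ornithine/laminin, plated 40 to 44 hours before chemical.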

[11] = CCTE_Mundy_HCI_Cortical_Synap_Neur_Matur_NeuronCount: CCTE's Synaptogenesis and Neurite Maturation Assay in rat cortical cells for Neuron Count, Mundy Lab (AID 2284242; active means hit-call score of the fitted dose curve at least 0.9, where 1 is the maximum;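 further: hits reduce neuron count versus DMSO baseline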)
How it was run: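 Rat primary cortical cells, AraC added at DIV 5, dosed with media change from DIV 7 to DIV 12. Fixed, Hoechst-stained and immunolabelled for MAP2 and synaptophysin; neuron number counted by high-content imaging, loss fitted versus DMSO.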

[12] = IUF_NPC2c_oligodendrocyte_migration_120hr: Leibniz Research Institute for Environmental Medicine (IUF) 120-hour Neural Progenitor Cell Migration Assay for Oligodendrocyte Migration (NPC2c) (AID 2284297);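 further: O4-positive oligodendrocyte migration distance divided by radial glia migration distance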
How it was run: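 Human fetal neural progenitor spheres (0.3 mm) are plated on poly-D-lysine/laminin in N2 differentiation medium and exposed for 120 h, with half-medium renewal at day 3. Oligodendrocyte (O4+) migration distance comes from ICC imaging, normalised to radial glia migration.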

[13] = IUF_NPC2a_radial_glia_migration_120hr: Leibniz Research Institute for Environmental Medicine (IUF) 120-hour Neural Progenitor Cell Migration Assay for Radial Glia Migration (NPC2a) (AID 2284298)
How it was run: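 Human fetal-cortex neural progenitor spheres (0.3 mm) plated on poly-D-lysine/laminin in N2 differentiation medium, exposed 120 h at 37C with half-medium renewal at day 3. Radial glia migration distance (um) measured from Hoechst-stained nuclei images; DMSO baseline.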

[14] = IUF_NPC2a_radial_glia_migration_72hr: Leibniz Research Institute for Environmental Medicine (IUF) 72-hour Neural Progenitor Cell Migration Assay for Radial Glia Migration (NPC2a) (AID 2284299)
How it was run: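 Human fetal neural progenitor spheres (0.3 mm) plated on poly-D-lysine/laminin in N2 differentiation medium and exposed from day 0 at 7 concentrations; radial glia migration distance from sphere edge measured at 72 h on brightfield images, mean of four directions, vs DMSO.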

[15] = IUF_NPC2b_neuronal_migration_120hr: Leibniz Research Institute for Environmental Medicine (IUF) 120-hour Neural Progenitor Cell Migration Assay for Neuron Migration (NPC2b) (AID 2284300)
How it was run: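 0.3 mm hNPC spheres on poly-D-lysine/laminin in N2 differentiation medium exposed 120 h, half-medium refresh day 3; 7 concentrations, DMSO max 0.1%. Neuron (TUBB3) distance from sphere core by ICC imaging, normalised to radial glia migration.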

[16] = IUF_NPC3_neuronal_differentiation_120hr: Leibniz Research Institute for Environmental Medicine (IUF) 120-hour Neuronal Differentiation Assay (NPC3) (AID 2284301)
How it was run: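 Human fetal (GW 16-19) neural progenitor spheres (0.3 mm) plated on poly-D-lysine/laminin in N2 differentiation medium, exposed 120 h at 37C with half-medium renewal day 3; 7 concentrations. TUBB3+ cells as % of Hoechst nuclei, CNN-identified; DMSO baseline.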

[17] = IUF_NPC4_neurite_length_120hr: Leibniz Research Institute for Environmental Medicine (IUF) 120-hour Neuronal Morphology Assay for Neurite Length (NPC4) (AID 2284302)
How it was run: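 Human fetal neural progenitor spheres (0.3 mm) plated on poly-D-lysine/laminin in N2 differentiation medium, exposed from day 0 for 120 h with half-medium refresh at day 3, 37C. Mean neurite length (um) of TUBB3-positive neurons from skeletonized immunostaining images; DMSO ≤0.1%.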

[18] = IUF_NPC5_oligodendrocyte_differentiation_120hr: Leibniz Research Institute for Environmental Medicine (IUF) 120-hour Oligodendrocyte Differentiation Assay (NPC5) (AID 2284304; active means hit-call score of the fitted dose curve at least 0.9, where 1 is the maximum;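 further: primary human fetal neural progenitor spheres plated to migrate and differentiate; share of O4-positive cells among Hoechst nuclei found by CNN image analysis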)
How it was run: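 Human fetal neural progenitor spheres (0.3 mm) plated on poly-D-lysine/laminin in N2 differentiation medium and exposed for 120 h at 7 concentrations, with half-medium renewal at day 3. O4-positive cells identified by CNN, expressed as percent of Hoechst nuclei.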

[19] = IUF_NPC4_neurite_area_120hr: Leibniz Research Institute for Environmental Medicine (IUF) 120-hour Neuronal Morphology Assay for Neurite Area (NPC4) (AID 2284305; active means hit-call score of the fitted dose curve at least 0.9, where 1 is the maximum)
How it was run: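 Human fetal neural progenitor spheres (0.3 mm) plated on poly-D-lysine/laminin in N2 differentiation medium, exposed 120 h (7 concentrations, DMSO ≤0.1%, half-medium refresh day 3). Fixed, TUBB3 immunostained; mean neurite area per neuron by Omnisphero skeletonization.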

[20] = IUF_NPC2-5_cytotoxicity_72hr: Cytotoxicity Assessment at 72 hours in the Leibniz Research Institute for Environmental Medicine (IUF) Neural Progenitor Cell Migration and Differentiation Assay for Cytotoxicity (NPC2-5) (AID 2284306; active means hit-call score of the fitted dose curve at least 0.9, where 1 is the maximum;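 further: LDH release into supernatant measured by resorufin fluorescence marking membrane damage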)
How it was run: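 Human fetal primary neural progenitor spheres (0.3 mm) plated on poly-D-lysine/laminin in N2 differentiation medium, exposed from day 0 at 37C. LDH-dependent resazurin-to-resorufin fluorescence in supernatant at 72 h; 7 concentrations, DMSO at most 0.1%.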

[21] = IUF_NPC2-5_cytotoxicity_120hr: Cytotoxicity Assessment at 120 hours in the Leibniz Research Institute for Environmental Medicine (IUF) Neural Progenitor Cell Migration and Differentiation Assay (NPC2-5) (AID 2284307; active means hit-call score of the fitted dose curve at least 0.9, where 1 is the maximum;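 further: LDH released into supernatant as membrane damage marker via resorufin fluorescence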)
How it was run: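 Human fetal (GW 16-19) neural progenitor spheres (0.3 mm) plated on poly-D-lysine/laminin in N2 differentiation medium, exposed 120 h with half-medium renewal at day 3; 7 concentrations plus solvent control, DMSO ≤0.1%. LDH release in supernatant read by resorufin fluorescence.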

[22] = IUF_NPC2-5_cell_number_120hr: Cell Number Assessment at 120 hours in the Leibniz Research Institute for Environmental Medicine (IUF) Neural Progenitor Cell Migration and Differentiation Assay (NPC2-5) (AID 2284308);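 further: count of Hoechst-stained nuclei in migration zone around plated human neural progenitor spheres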
How it was run: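 Human fetal neural progenitor spheres (0.3 mm) plated on poly-D-lysine/laminin in N2 differentiation medium, exposed five days across 7 concentrations with half-medium refresh at day 3. Hoechst-positive nuclei counted in migration area at 120 h, relative to DMSO.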

[23] = IUF_NPC2-5_viability_120hr: Viability Assessment at 120 hours in the Leibniz Research Institute for Environmental Medicine (IUF) Neural Progenitor Cell Migration and Differentiation Assay (NPC2-5) (AID 2284312)
How it was run: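 Human fetal neural progenitor spheres (0.3 mm) plated on poly-D-lysine/laminin in N2 differentiation medium, exposed 120 h with half-medium refresh at day 3. Viability by alamar blue resazurin fluorescence; 7 concentrations, DMSO max 0.1%.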

[24] = IUF_NPC1_cytotoxicity_72hr: Cytotoxicity Assessment at 72 hours in the Leibniz Research Institute for Environmental Medicine (IUF) Neural Progenitor Cell Proliferation Assay (NPC1) (AID 2284332; active means hit-call score of the fitted dose curve at least 0.9, where 1 is the maximum;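 further: rising LDH signal means more cytotoxicity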)
How it was run: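 Human fetal neural progenitor spheres (0.3 mm) in EGF/FGF proliferation medium, 37C, exposed 72 h without renewal. LDH release in supernatant read by resorufin fluorescence; gain of signal scored relative to dynamic range.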

[25] = CCTE_Mundy_HCI_iCellGluta_NOG_NeuronCount: CCTE's Neurite Outgrowth Assay in iCellGluta cells for Neuron Count, Mundy Lab (AID 2284340; active means hit-call score of the fitted dose curve at least 0.9, where 1 is the maximum;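 further: cells fixed about 48 h after compound addition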)
How it was run: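 Neuron count read by automated high-content imaging of Hoechst 33342 and betaIII-tubulin/Alexa Fluor-488 labelling in human iPSC glutamatergic neurons. Activity fitted relative to DMSO.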

[26] = CCTE_Mundy_HCI_iCellGluta_NOG_NeuriteCount: CCTE's Neurite Outgrowth Assay in iCellGluta cells for Neurite Count, Mundy Lab (AID 2284342; active means hit-call score of the fitted dose curve at least 0.9, where 1 is the maximum;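 further: chemical exposure about 48 hours starting 2 hours after plating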)

Measured: AC50

Cc1c(O)cccc1C(=O)N[C@@H](CSc1ccccc1)[C@H](O)CN1C[C@H]2CCCC[C@H]2C[C@H]1C(=O)NC(C)(C)C
inactive: [6] | [24]
active: [1] 4.56 µM | [2] 2.49 µM | [3] 5.46 µM | [4] 6.41 µM | [5] 13.8 µM | [7] 25 µM | [8] 15.4 µM | [9] 18.7 µM | [10] 11.1 µM | [11] 4.18 µM | [12] 12.7 µM | [13] 8.08 µM | [14] 13.4 µM | [15] 19.9 µM | [16] 7.87 µM | [17] 7.21 µM | [18] 0.596 µM | [19] 8.75 µM | [20] 14.5 µM | [21] 9.82 µM | [22] 8.12 µM | [23] 7.38 µM | [25] 39.4 µM | [26] 37.4 µM

Reference: PubChem BioAssay (EPA / NIEHS)
